{"source": "paper PMC7862700", "about": "“An all-to-all approach to the identification of sequence-specific readers for epigenetic DNA modifications on cytosine”", "assay_in_all_cases": "DAPPL (digital affinity profiling via proximity ligation, sequencing); 10 mM Tris-HCl pH 7.5, 50 mM NaCl, 1 mM DTT, 4% glycerol, room temperature, 30 min; GST-TFs on glutathione beads, 16-mer random dsDNA library, 0.1% formaldehyde crosslink after washing; high values mean tight binding", "key": {"[1]": {"target": "T1, FLI1 (Homo sapiens, UniProt Q01543 1-452)", "T1 sequence": "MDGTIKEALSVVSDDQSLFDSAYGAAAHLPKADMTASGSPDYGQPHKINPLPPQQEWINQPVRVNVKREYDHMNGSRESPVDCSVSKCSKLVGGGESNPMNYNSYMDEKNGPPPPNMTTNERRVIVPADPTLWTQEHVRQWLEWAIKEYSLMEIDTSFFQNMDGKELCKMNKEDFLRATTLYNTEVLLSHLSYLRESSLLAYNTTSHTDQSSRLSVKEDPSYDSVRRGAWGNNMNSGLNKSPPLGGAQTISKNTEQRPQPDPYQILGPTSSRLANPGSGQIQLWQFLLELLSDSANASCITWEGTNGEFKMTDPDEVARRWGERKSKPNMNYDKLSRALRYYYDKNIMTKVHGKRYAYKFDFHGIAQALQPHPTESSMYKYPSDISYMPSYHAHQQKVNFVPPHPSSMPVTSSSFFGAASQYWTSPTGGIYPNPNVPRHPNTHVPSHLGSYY", "conditions": "protein: recombinant; tags: N-terminal GST; dsDNA, one strand shown", "how_it_was_run": "(§1)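 Human transcription factors were made in yeast as GST fusions, captured on glutathione beads and barcoded with DNA. With a tag-only sample included, the pool was incubated with 200 nmole of a random double-stranded 16-mer DNA library in Tris/NaCl/DTT/glycerol buffer at room temperature for 30 min, then crosslinked with 0.1% formaldehyde after washing, ligated by proximity, amplified and sequenced. For binding signal, each hexamer's read frequency for a factor is divided by its frequency for the tag-only sample.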"}, "[2]": {"target": "T2, GABPA (Homo sapiens, UniProt Q06546 1-454)", "T2 sequence": "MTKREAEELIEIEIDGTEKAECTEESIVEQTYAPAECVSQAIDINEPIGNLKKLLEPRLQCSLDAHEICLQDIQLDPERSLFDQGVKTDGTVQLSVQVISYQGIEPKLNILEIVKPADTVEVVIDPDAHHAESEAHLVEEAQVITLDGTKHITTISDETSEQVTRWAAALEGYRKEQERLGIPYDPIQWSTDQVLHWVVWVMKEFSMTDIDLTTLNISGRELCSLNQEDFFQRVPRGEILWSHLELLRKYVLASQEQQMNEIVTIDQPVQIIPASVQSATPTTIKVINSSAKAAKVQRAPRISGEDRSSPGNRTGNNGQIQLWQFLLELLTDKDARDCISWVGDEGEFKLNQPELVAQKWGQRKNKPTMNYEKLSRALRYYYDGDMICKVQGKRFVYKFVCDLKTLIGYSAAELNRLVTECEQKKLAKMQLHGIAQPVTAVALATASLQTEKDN", "conditions": "protein: recombinant; tags: N-terminal GST; dsDNA, one strand shown", "how_it_was_run": "as §1"}, "[3]": {"target": "T3, ERG (Homo sapiens, UniProt P11308 1-479)", "T3 sequence": "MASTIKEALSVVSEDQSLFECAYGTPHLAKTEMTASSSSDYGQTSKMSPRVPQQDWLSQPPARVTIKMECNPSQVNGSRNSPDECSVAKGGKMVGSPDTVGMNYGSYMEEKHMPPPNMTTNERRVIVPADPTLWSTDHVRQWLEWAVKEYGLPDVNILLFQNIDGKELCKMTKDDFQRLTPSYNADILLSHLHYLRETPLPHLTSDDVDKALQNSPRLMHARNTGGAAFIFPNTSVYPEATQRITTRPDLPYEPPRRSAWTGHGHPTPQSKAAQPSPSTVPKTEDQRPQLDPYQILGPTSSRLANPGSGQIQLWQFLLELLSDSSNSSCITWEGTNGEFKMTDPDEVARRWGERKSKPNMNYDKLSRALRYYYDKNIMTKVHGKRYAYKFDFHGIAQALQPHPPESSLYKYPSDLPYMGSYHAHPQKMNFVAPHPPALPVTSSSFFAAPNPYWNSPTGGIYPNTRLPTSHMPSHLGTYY", "conditions": "protein: recombinant; tags: N-terminal GST; dsDNA, one strand shown", "how_it_was_run": "as §1"}, "[4]": {"target": "ELF1 (Homo sapiens, UniProt P32519 1-619)", "sequence (P32519 whole entry)": "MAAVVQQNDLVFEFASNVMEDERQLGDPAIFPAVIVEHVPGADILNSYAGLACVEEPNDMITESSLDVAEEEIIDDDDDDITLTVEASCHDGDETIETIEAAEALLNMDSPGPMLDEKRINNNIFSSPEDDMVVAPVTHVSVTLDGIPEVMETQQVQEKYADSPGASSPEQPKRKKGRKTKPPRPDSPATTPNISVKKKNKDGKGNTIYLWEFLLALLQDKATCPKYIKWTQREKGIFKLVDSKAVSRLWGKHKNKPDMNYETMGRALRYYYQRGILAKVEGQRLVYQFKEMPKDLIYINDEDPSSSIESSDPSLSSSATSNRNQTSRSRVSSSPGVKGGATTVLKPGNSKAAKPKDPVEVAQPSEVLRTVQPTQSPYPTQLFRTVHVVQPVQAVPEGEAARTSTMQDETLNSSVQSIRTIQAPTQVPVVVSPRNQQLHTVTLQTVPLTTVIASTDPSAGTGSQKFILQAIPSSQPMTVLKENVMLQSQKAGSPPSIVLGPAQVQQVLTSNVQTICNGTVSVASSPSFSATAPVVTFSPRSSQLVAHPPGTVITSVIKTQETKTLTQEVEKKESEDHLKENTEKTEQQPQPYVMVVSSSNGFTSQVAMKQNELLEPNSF", "conditions": "protein: recombinant; tags: N-terminal GST; dsDNA, one strand shown", "how_it_was_run": "as §1"}, "[5]": {"target": "T4, EHF (Homo sapiens, UniProt Q9NZC4 1-300)", "T4 sequence": "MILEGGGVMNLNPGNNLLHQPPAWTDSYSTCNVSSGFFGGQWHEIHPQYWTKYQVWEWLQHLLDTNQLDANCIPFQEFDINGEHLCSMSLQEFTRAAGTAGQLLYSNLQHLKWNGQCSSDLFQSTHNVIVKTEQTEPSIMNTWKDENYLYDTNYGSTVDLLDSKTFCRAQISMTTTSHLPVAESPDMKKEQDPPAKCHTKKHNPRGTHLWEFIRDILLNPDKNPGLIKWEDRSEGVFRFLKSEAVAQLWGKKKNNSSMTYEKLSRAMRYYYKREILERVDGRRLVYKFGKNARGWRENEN", "conditions": "protein: recombinant; tags: N-terminal GST; dsDNA, one strand shown", "how_it_was_run": "as §1"}, "[6]": {"target": "SPI1 (Homo sapiens, UniProt P17947 1-270)", "conditions": "protein: recombinant; tags: N-terminal GST; dsDNA, one strand shown", "how_it_was_run": "as §1"}, "[7]": {"target": "T5, ELK3 (Homo sapiens, UniProt P41970 1-407)", "T5 sequence": "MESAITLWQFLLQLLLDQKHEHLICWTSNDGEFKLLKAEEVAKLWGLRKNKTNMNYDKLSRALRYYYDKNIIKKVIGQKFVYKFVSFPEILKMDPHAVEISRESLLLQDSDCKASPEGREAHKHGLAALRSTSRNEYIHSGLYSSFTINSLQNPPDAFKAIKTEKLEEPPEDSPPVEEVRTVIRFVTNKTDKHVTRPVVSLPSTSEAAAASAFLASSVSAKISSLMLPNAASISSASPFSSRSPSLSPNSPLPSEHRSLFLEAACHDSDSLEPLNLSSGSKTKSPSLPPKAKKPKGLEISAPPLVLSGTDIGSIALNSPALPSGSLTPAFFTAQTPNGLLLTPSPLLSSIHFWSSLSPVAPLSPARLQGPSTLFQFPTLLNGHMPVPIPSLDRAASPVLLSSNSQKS", "conditions": "protein: recombinant; tags: N-terminal GST; dsDNA, one strand shown", "how_it_was_run": "as §1"}, "[8]": {"target": "T6, FEV (Homo sapiens, UniProt Q99581 1-238)", "T6 sequence": "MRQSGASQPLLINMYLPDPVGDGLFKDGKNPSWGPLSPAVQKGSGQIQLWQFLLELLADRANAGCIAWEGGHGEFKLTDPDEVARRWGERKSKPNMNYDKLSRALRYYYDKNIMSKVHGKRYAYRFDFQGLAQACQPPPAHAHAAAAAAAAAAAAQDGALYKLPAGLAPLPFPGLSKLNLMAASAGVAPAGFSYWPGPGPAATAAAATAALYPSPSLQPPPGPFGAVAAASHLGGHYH", "conditions": "protein: recombinant; tags: N-terminal GST; dsDNA, one strand shown", "how_it_was_run": "as §1"}, "[9]": {"target": "ETV5 (Homo sapiens, UniProt P41161 1-510)", "sequence (P41161 whole entry)": "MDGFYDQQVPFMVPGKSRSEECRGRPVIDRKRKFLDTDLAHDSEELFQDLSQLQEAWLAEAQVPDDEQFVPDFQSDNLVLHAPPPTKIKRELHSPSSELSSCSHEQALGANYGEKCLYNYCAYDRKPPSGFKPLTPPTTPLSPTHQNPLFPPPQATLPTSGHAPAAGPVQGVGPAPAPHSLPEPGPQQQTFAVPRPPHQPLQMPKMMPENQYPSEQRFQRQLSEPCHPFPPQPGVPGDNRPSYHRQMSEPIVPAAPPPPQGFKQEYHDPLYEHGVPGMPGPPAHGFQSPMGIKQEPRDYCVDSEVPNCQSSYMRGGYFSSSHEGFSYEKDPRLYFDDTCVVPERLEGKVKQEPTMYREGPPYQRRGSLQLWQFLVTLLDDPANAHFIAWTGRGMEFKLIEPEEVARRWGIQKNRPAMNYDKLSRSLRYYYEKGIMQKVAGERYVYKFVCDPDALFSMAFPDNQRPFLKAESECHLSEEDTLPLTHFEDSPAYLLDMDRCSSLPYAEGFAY", "conditions": "protein: recombinant; tags: N-terminal GST; dsDNA, one strand shown", "how_it_was_run": "as §1"}, "[10]": {"target": "HSF1 (Homo sapiens, UniProt Q00613 1-529)", "sequence (Q00613 whole entry)": "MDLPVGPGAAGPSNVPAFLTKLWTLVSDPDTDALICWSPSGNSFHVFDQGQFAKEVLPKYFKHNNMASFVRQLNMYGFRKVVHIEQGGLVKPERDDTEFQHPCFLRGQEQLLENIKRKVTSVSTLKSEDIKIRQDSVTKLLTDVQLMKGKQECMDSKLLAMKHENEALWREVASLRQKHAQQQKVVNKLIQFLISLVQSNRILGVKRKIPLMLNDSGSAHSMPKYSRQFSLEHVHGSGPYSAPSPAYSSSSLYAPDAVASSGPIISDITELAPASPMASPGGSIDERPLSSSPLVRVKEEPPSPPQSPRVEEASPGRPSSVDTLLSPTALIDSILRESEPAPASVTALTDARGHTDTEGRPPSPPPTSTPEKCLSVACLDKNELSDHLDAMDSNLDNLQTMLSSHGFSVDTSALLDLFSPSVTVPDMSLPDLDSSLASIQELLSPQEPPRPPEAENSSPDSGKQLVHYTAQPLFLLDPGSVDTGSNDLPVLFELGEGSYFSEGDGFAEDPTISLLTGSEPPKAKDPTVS", "conditions": "protein: recombinant; tags: N-terminal GST; chain copies: 3; dsDNA, one strand shown", "how_it_was_run": "as §1"}, "[11]": {"target": "T7, ELK4 (Homo sapiens, UniProt P28324-2 1-405)", "T7 sequence": "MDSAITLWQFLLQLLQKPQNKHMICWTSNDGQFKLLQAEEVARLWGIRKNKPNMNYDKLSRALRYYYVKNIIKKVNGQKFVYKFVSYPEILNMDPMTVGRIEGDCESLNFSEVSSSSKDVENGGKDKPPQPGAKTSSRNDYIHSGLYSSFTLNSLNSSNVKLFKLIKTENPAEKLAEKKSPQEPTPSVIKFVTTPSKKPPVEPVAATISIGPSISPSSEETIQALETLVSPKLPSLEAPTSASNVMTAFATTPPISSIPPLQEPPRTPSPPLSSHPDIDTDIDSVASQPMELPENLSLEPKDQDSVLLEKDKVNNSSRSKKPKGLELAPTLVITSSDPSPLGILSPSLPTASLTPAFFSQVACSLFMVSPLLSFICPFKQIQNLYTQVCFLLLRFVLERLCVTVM", "conditions": "protein: recombinant; tags: N-terminal GST; dsDNA, one strand shown", "how_it_was_run": "as §1"}, "[12]": {"target": "T8, ELF3 (Homo sapiens, UniProt P78545 1-371)", "T8 sequence": "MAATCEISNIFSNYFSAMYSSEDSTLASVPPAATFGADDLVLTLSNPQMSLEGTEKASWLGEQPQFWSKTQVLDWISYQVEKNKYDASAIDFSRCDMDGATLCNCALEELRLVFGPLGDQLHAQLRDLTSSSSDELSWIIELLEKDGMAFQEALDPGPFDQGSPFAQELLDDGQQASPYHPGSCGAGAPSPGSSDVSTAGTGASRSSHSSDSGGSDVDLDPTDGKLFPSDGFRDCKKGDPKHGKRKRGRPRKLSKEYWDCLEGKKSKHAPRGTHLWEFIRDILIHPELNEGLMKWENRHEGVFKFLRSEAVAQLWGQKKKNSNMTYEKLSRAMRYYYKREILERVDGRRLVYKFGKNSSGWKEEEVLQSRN", "conditions": "protein: recombinant; tags: N-terminal GST; dsDNA, one strand shown", "how_it_was_run": "as §1"}, "[13]": {"target": "CRX (Homo sapiens, UniProt O43186 1-299)", "sequence (O43186 whole entry)": "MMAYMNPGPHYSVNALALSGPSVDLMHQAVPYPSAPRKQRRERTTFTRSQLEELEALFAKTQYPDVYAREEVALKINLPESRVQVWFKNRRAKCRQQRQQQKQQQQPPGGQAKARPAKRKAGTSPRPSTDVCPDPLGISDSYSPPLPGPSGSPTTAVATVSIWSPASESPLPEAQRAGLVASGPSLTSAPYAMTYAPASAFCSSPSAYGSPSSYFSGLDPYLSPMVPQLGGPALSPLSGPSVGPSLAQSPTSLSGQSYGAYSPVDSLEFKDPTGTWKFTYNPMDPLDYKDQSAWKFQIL", "conditions": "protein: recombinant; tags: N-terminal GST; dsDNA, one strand shown", "how_it_was_run": "as §1"}, "[14]": {"target": "ETV1 (Homo sapiens, UniProt P50549 1-477)", "sequence (P50549 whole entry)": "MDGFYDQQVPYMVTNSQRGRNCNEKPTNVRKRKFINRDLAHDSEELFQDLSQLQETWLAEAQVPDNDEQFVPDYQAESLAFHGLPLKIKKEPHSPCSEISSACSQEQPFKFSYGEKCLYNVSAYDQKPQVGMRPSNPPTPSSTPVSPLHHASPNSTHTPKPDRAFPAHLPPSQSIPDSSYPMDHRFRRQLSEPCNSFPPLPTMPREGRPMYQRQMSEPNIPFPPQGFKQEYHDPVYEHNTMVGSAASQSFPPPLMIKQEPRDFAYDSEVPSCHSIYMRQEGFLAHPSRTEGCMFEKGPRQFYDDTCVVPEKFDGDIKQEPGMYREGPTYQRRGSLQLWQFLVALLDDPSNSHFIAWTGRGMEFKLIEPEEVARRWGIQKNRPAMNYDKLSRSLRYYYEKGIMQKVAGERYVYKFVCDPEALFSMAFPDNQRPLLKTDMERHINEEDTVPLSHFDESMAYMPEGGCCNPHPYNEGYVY", "conditions": "protein: recombinant; tags: N-terminal GST; dsDNA, one strand shown", "how_it_was_run": "as §1"}}, "data": [{"sequence": "GGCTTA", "values": [{"measurement": "binding signal", "setting": "[1]", "value": "1.05 fold enrichment (6-mer frequency, TF over GST control)"}, {"measurement": "binding signal", "setting": "[2]", "value": "1.17 fold enrichment (6-mer frequency, TF over GST control)"}, {"measurement": "binding signal", "setting": "[3]", "value": "1.04 fold enrichment (6-mer frequency, TF over GST control)"}, {"measurement": "binding signal", "setting": "[4]", "value": "1.08 fold enrichment (6-mer frequency, TF over GST control)"}, {"measurement": "binding signal", "setting": "[5]", "value": "1.02 fold enrichment (6-mer frequency, TF over GST control)"}, {"measurement": "binding signal", "setting": "[6]", "value": "1.02 fold enrichment (6-mer frequency, TF over GST control)"}, {"measurement": "binding signal", "setting": "[7]", "value": "1.01 fold enrichment (6-mer frequency, TF over GST control)"}, {"measurement": "binding signal", "setting": "[8]", "value": "1.08 fold enrichment (6-mer frequency, TF over GST control)"}, {"measurement": "binding signal", "setting": "[9]", "value": "1.03 fold enrichment (6-mer frequency, TF over GST control)"}, {"measurement": "binding signal", "setting": "[10]", "value": "2.04 fold enrichment (6-mer frequency, TF over GST control)"}, {"measurement": "binding signal", "setting": "[11]", "value": "1.16 fold enrichment (6-mer frequency, TF over GST control)"}, {"measurement": "binding signal", "setting": "[12]", "value": "1.14 fold enrichment (6-mer frequency, TF over GST control)"}, {"measurement": "binding signal", "setting": "[13]", "value": "3.34 fold enrichment (6-mer frequency, TF over GST control)"}, {"measurement": "binding signal", "setting": "[14]", "value": "1.11 fold enrichment (6-mer frequency, TF over GST control)"}]}]}
